Binding signal data for 1 sequence are collected here from paper PMC7862700, “An all-to-all approach to the identification of sequence-specific readers for epigenetic DNA modifications on cytosine”.

What all share (assay): DAPPL (digital affinity profiling via proximity ligation, sequencing); 10 mM Tris-HCl pH 7.5, 50 mM NaCl, 1 mM DTT, 4% glycerol, room temperature, 30 min; GST-TFs on glutathione beads, 16-mer random dsDNA library, 0.1% formaldehyde crosslink after washing; high values mean tight binding
One assay deals with T1, FEV (Homo sapiens, UniProt Q99581 1-238).
T1 sequence: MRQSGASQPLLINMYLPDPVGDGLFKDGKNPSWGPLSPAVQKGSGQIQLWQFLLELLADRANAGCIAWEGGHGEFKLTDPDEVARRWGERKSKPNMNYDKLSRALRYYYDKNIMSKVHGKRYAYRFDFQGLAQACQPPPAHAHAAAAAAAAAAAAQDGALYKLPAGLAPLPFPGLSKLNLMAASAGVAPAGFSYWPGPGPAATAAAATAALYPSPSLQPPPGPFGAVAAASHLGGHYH
As to conditions: protein: recombinant; tags: N-terminal GST; dsDNA, one strand shown. In a few lines: (§1)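 Binding signal is defined as a hexamer's read frequency for one factor over its frequency for the tag-only sample. To obtain reads, GST-fused human transcription factors were expressed in yeast, captured on glutathione beads, barcoded with DNA and pooled with that sample. Pools met 200 nmole of a 16-mer random double-stranded DNA library in Tris/NaCl/DTT/glycerol buffer for 30 min at room temperature before washing, 0.1% formaldehyde crosslinking, proximity ligation (BsaI/T4 ligase, 1 h, 37 °C), PCR and Illumina NextSeq500 sequencing.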

For the next assay, the target named is ETV5 (Homo sapiens, UniProt P41161 1-510). As to conditions: protein: recombinant; tags: N-terminal GST; dsDNA, one strand shown. Put shortly: as §1
The target of the next assay is HSF1 (Homo sapiens, UniProt Q00613 1-529). As to conditions: protein: recombinant; tags: N-terminal GST; chain copies: 3; dsDNA, one strand shown. In a few lines: as §1
In another assay the target is T2, SPIC (Homo sapiens, UniProt Q8N5J4 1-248).
T2 sequence: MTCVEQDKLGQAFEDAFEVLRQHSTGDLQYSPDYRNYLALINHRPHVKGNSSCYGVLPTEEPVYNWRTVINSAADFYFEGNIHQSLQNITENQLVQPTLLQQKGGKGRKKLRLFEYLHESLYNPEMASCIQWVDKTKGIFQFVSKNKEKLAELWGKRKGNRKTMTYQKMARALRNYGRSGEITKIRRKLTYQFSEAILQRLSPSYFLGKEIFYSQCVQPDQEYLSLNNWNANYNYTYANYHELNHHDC
Particulars: protein: recombinant; tags: N-terminal GST; dsDNA, one strand shown. Put shortly:
as §1

A further assay addresses ELF4 (Homo sapiens, UniProt Q99607 1-663). As to conditions: protein: recombinant; tags: N-terminal GST; dsDNA, one strand shown. In a few lines: as §1
For a further assay, the target named is T3, ELK4 (Homo sapiens, UniProt P28324-2 1-405).
T3 sequence: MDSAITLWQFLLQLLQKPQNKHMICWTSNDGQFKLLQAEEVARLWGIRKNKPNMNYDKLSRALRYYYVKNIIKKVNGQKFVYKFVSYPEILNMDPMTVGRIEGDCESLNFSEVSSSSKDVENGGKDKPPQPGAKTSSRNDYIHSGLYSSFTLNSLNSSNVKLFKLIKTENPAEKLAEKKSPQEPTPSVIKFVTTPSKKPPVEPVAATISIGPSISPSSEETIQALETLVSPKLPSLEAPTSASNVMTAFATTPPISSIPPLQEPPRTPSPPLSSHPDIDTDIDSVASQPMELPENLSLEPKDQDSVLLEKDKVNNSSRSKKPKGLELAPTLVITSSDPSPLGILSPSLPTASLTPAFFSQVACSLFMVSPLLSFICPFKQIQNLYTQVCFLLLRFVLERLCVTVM
As to conditions: protein: recombinant; tags: N-terminal GST; dsDNA, one strand shown. Put shortly: as §1

For the next assay, the target named is T4, ETV2 (Homo sapiens, UniProt O00321 1-342).
T4 sequence: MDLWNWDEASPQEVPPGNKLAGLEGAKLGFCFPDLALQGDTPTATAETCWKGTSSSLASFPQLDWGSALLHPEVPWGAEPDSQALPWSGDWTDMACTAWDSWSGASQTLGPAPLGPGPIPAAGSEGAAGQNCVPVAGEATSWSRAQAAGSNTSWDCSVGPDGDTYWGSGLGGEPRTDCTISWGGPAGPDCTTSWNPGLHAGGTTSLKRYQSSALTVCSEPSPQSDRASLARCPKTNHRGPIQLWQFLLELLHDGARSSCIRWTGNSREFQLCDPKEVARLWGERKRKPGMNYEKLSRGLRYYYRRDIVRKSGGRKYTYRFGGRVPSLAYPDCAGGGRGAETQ
Particulars: protein: recombinant; tags: N-terminal GST; dsDNA, one strand shown. In a few lines:
as §1

In another assay the target is T5, ELF3 (Homo sapiens, UniProt P78545 1-371).
T5 sequence: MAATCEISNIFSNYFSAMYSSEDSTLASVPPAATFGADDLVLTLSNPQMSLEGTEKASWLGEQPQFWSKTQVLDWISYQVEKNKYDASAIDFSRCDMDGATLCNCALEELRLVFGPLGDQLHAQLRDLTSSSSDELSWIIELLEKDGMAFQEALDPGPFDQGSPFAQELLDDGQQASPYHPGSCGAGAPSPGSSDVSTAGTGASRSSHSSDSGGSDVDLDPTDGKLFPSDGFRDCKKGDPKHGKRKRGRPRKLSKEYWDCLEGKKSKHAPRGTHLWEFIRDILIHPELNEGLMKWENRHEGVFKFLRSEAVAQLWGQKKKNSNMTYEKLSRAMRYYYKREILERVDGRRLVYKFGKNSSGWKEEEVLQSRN
Particulars: protein: recombinant; tags: N-terminal GST; dsDNA, one strand shown. Put shortly: as §1

In another assay the target is CRX (Homo sapiens, UniProt O43186 1-299). As to conditions: protein: recombinant; tags: N-terminal GST; dsDNA, one strand shown. In a few lines: as §1
In the next assay the target is ETV1 (Homo sapiens, UniProt P50549 1-477). As to conditions: protein: recombinant; tags: N-terminal GST; dsDNA, one strand shown. Put shortly:
as §1

The target of the next assay is T6, ERF (Homo sapiens, UniProt P50548 1-548).
T6 sequence: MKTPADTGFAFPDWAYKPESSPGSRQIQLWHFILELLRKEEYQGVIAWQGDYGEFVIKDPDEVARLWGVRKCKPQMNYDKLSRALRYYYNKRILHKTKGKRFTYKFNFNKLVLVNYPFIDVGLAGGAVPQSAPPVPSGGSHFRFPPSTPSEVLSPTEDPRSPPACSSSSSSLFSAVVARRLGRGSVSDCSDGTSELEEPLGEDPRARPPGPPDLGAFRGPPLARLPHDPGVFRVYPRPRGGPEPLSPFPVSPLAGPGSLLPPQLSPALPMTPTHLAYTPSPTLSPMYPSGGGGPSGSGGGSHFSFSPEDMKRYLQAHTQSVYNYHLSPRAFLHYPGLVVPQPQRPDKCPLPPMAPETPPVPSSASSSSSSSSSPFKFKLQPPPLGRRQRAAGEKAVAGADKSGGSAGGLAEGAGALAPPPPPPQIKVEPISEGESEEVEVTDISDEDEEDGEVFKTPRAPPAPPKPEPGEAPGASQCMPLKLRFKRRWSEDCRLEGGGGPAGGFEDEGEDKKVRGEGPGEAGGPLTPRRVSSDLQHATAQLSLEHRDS
Particulars: protein: recombinant; tags: N-terminal GST; dsDNA, one strand shown. Put shortly:
as §1

The target of a further assay is T7, ETV3L (Homo sapiens, UniProt Q6ZN32 1-361).
T7 sequence: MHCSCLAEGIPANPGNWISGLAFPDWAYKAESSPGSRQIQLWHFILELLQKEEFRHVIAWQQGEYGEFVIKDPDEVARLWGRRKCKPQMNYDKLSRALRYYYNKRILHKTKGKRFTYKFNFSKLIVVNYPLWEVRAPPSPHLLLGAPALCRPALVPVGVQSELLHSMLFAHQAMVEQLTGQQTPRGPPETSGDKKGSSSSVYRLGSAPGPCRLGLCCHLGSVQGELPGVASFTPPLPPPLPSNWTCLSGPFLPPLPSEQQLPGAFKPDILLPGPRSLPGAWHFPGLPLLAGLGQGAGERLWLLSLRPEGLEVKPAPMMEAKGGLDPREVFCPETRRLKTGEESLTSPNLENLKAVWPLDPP
Particulars: protein: recombinant; tags: N-terminal GST; dsDNA, one strand shown. In a few lines: as §1

In a further assay the target is T8, ETS2 (Homo sapiens, UniProt P15036 1-469).
T8 sequence: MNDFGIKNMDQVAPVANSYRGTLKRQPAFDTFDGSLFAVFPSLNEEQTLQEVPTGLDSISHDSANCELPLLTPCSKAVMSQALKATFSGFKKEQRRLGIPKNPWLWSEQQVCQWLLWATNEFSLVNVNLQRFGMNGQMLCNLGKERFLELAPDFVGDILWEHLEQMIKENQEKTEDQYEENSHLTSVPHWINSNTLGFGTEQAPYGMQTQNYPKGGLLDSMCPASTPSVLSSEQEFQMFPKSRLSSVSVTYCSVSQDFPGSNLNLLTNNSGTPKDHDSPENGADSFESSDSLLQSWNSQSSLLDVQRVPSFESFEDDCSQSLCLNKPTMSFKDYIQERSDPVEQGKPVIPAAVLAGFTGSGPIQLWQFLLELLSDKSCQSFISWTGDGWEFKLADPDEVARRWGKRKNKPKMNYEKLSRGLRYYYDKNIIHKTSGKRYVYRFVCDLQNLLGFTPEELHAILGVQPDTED
Particulars: protein: recombinant; tags: N-terminal GST; dsDNA, one strand shown. In a few lines: as §1

The target of the next assay is T9, SPDEF (Homo sapiens, UniProt O95238 1-335).
T9 sequence: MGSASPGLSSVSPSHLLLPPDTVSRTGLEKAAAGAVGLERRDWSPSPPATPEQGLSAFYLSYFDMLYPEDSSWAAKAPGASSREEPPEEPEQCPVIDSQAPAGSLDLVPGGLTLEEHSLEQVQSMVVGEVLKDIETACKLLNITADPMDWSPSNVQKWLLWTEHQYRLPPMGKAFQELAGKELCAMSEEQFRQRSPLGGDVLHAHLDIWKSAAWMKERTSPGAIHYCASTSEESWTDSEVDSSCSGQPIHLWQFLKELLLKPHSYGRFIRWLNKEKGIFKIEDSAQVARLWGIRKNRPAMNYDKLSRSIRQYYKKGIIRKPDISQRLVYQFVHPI
As to conditions: protein: recombinant; tags: N-terminal GST; dsDNA, one strand shown. Put shortly: as §1

The target of the next assay is T10, ETV7 (Homo sapiens, UniProt Q9Y603 1-341).
T10 sequence: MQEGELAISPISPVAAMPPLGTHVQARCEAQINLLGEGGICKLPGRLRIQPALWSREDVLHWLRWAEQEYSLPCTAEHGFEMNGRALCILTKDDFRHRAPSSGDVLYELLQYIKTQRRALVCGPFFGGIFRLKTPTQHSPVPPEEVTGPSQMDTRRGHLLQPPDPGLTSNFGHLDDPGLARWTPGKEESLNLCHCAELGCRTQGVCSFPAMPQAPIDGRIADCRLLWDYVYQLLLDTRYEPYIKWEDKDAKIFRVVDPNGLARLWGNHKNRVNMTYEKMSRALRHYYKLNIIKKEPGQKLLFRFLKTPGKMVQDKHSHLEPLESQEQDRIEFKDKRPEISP
Particulars: protein: recombinant; tags: N-terminal GST; dsDNA, one strand shown. Put shortly:
as §1

The target of a further assay is T11, ELF5 (Homo sapiens, UniProt Q9UKW6-2 1-255).
T11 sequence: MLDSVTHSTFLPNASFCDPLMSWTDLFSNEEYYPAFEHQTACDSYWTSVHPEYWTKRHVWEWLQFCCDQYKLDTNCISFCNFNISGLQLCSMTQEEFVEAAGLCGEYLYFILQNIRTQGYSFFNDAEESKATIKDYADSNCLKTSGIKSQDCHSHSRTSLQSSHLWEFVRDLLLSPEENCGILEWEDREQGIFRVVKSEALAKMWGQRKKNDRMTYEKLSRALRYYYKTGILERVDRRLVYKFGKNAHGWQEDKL
Particulars: protein: recombinant; tags: N-terminal GST; dsDNA, one strand shown. Put shortly: as §1

Another assay deals with T12, ETV3 (Homo sapiens, UniProt P41162-2 1-143).
T12 sequence: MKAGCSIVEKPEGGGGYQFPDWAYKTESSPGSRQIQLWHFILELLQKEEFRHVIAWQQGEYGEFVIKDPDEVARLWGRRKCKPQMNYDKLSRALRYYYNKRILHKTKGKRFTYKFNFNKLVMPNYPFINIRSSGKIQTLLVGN
Particulars: protein: recombinant; tags: N-terminal GST; dsDNA, one strand shown. Put shortly: as §1

For another assay, the target named is ETV6 (Homo sapiens, UniProt P41212 1-452). Particulars: protein: recombinant; tags: N-terminal GST; dsDNA, one strand shown. Put shortly:
as §1

Chain of ETV6 (P41212 whole entry): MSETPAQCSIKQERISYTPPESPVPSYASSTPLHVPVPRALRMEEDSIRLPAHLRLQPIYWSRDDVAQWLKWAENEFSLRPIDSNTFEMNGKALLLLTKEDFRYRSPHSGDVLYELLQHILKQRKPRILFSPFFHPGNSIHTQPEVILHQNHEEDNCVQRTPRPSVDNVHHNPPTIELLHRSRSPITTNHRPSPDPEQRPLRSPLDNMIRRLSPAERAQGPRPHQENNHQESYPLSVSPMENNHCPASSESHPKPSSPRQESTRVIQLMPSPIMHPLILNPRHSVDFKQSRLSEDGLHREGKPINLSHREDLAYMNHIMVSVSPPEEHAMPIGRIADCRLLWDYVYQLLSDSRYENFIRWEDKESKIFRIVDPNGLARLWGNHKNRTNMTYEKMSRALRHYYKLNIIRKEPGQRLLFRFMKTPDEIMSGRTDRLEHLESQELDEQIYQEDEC
Chain of ETV5 (P41161 whole entry): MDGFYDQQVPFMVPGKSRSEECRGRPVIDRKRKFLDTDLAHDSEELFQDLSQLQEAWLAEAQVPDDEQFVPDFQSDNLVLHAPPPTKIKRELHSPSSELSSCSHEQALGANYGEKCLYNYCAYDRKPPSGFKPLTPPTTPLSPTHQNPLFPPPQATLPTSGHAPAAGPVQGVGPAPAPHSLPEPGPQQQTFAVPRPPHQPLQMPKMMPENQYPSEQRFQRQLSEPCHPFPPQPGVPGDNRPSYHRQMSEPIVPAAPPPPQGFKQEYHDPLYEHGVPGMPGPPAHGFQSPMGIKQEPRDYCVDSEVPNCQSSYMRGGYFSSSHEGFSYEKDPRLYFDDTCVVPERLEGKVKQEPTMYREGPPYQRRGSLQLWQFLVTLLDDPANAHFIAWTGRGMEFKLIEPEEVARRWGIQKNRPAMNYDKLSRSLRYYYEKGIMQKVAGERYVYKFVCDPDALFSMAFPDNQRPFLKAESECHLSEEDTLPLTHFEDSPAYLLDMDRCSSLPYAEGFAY
Chain of HSF1 (Q00613 whole entry): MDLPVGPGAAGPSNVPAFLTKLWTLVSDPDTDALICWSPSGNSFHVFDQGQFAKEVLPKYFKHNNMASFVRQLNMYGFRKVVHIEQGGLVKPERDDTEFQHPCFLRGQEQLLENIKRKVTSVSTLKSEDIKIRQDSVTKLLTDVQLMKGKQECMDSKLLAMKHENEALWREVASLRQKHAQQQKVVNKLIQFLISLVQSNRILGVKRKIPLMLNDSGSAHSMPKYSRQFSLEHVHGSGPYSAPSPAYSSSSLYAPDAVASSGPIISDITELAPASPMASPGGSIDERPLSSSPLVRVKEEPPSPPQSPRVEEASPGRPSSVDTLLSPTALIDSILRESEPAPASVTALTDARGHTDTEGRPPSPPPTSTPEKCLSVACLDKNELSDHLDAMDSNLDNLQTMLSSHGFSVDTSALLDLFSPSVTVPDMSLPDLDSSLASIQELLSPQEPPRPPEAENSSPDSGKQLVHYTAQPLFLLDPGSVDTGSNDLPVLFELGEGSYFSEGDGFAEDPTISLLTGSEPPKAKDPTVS
Chain of ELF4 (Q99607 whole entry): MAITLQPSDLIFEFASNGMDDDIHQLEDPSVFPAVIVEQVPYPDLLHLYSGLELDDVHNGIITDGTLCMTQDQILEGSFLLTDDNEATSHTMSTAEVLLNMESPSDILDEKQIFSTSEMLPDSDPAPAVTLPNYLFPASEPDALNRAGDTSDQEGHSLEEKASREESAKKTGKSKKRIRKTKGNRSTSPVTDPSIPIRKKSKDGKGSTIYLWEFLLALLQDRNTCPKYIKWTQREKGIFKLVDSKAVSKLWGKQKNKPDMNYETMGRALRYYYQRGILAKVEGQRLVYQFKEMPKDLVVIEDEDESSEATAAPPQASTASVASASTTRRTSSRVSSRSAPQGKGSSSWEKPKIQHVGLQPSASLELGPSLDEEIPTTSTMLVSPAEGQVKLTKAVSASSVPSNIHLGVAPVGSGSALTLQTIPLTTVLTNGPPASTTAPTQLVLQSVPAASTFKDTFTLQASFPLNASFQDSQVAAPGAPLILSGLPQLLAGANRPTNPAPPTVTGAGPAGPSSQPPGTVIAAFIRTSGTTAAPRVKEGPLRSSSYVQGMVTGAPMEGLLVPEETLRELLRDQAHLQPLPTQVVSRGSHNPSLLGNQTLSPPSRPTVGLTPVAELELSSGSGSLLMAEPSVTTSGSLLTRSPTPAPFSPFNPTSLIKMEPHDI
Chain of CRX (O43186 whole entry): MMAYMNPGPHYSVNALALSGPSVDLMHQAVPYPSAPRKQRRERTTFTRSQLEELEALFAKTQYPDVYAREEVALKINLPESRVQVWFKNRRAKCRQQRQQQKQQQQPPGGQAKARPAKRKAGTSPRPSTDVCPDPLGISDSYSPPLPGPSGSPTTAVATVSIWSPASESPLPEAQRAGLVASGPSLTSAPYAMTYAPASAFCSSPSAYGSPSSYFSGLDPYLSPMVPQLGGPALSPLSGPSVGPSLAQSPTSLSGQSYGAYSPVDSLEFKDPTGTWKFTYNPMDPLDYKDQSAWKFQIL
Chain of ETV1 (P50549 whole entry): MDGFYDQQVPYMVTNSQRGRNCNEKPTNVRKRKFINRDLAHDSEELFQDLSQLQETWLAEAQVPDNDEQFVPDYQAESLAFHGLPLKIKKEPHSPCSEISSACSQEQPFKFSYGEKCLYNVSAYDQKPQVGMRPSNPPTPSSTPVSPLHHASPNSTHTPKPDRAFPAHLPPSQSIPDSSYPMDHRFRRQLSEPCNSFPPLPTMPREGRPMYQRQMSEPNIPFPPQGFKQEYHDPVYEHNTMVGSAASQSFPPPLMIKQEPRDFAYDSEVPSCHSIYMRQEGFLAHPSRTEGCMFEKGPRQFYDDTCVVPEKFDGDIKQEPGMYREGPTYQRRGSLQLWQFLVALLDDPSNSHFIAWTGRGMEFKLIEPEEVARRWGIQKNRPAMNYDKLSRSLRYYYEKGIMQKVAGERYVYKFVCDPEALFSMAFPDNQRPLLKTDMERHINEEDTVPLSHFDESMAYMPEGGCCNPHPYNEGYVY

As for TGTATG, the binding signal in the assay with FEV is 1.21 fold enrichment (6-mer frequency, TF over GST control); in the assay with ETV5, 1.28 fold enrichment (6-mer frequency, TF over GST control); in the assay with HSF1, 1.06 fold enrichment (6-mer frequency, TF over GST control); with SPIC, 1.09 fold enrichment (6-mer frequency, TF over GST control); with ELF4 it was 1.22 fold enrichment (6-mer frequency, TF over GST control); with ELK4, 1.34 fold enrichment (6-mer frequency, TF over GST control). Besides, the binding signal with ETV2 was 1.18 fold enrichment (6-mer frequency, TF over GST control); with ELF3, 1.19 fold enrichment (6-mer frequency, TF over GST control); in the assay with CRX, 1.04 fold enrichment (6-mer frequency, TF over GST control); in the assay with ETV1, 1.27 fold enrichment (6-mer frequency, TF over GST control); with ERF, 1.31 fold enrichment (6-mer frequency, TF over GST control); with ETV3L it was 1.23 fold enrichment (6-mer frequency, TF over GST control). The binding signal was 1.26 fold enrichment (6-mer frequency, TF over GST control) with ETS2; 1.35 fold enrichment (6-mer frequency, TF over GST control) with SPDEF; 1.19 fold enrichment (6-mer frequency, TF over GST control) in the assay with ETV7; 1.22 fold enrichment (6-mer frequency, TF over GST control) in the assay with ELF5; 1.29 fold enrichment (6-mer frequency, TF over GST control) in the assay with ETV3; 1.16 fold enrichment (6-mer frequency, TF over GST control) in the assay with ETV6.
